High-throughput results as filed in PubChem.
The entries come from a sample that favours hits as a whole.
TTR transcr act: TTR transcription activation, primary screen; SH-SY5Y TTR promoter Gaussia luciferase, luminescence; 100% = recombinant luciferase protein wells; activation, % at 16.7 µM; 92,000 compounds, 1.3% hits; AID 1117267;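 active = activation above the mean of all tested compounds plus 3 SD, cut at about 9.5% in these data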;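 note: cells exposed to compounds for one day before reading; 0% = median of all test compound wells on the plate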
HuH7 TTR inh: decreases TTR transcription in HuH7 cells in activator counter-screen. shares compounds with TTR transcr act. 1,100 compounds, 4% hits. AID 1117279. inhibition, % at 16.7 µM. HuH7 TTR promoter-Gaussia luciferase reporter, luminescence;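 active = average inhibition above the solvent-only control wells' mean plus 3 SD, cut at about 15% in these data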;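 note: 0% = cells with DMSO only and 100% = cells with inhibitor control FD; inhibitors lower well luminescence so higher value means more inhibition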
TTR act confirm: human TTR transcription activation, confirmation; shares compounds with TTR transcr act; SHSY5Y TTR promoter Gaussia luciferase, luminescence; 100% = purified Lucia enzyme wells, no cells; activation, % at 16.7 µM; 1,100 tested, under 10 active; AID 1117280;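 active = mean activation above a set limit taken from the earlier primary screen, cut at about 11% in these data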;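 note: 0% = DMSO-treated cells and 100% = recombinant Lucia luciferase without cells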
The depositor's hits bear a star.

SMILES	TTR transcr act	others
Cc1cccc(Oc2ccc(C(=O)NC3CCSC3=O)cn2)c1C (centres undefined)	13.6*	HuH7 TTR inh=-1.6;TTR act confirm=-0.7
Cc1cc(O)c(C(=O)Nc2cccc(Cl)c2)c(=O)n1C	1.9
COc1ccc(C(O)c2nc(-c3ccc(N(C)C)cc3)cs2)cc1 (centres undefined)	-2.9
CC1CCC(NC(=O)c2[nH]c(C(F)(F)F)nc2-c2ccccc2)CC1 (centres undefined)	0.9
CCSc1nnc([C@@H]2CCCN2C(=O)OC(C)(C)C)o1	1.2
CC(C)CNC(=O)CSc1nnc2ccccn12	11.5*	HuH7 TTR inh=-3.6;TTR act confirm=12.0*
Fc1ccc(Oc2ccnc(Cl)n2)c(Cl)c1	-0.8
CC(C)CCNC(=O)CSc1nc2c(c(=O)[nH]1)CCC2	2.3
N#Cc1c(-c2ccc(Cl)cc2)c2c([nH]c1=O)-c1ccccc1OC2	-1.0
O=[N+]([O-])c1cc(-c2ccc(/C=N\n3cnnc3)o2)cc([N+](=O)[O-])c1	0.2
Cc1cccc(C)c1NC(=O)CNC(=O)C1CCCN(C(=O)c2ccc(Cl)cc2)C1 (centres undefined)	26.2*	HuH7 TTR inh=-6.6;TTR act confirm=-0.9
CC(C)(C)OC(=O)[C@H](Cc1ccccc1)NCC(=O)OCc1ccc(C(=O)NCc2ccccc2)cc1	-1.0
OCc1c(Cl)nc2ccccn12	1.7
Cc1cc(C)n(CC(=O)Nc2ccccc2)n1	0.1
N#Cc1ccc(C(=O)NCC(c2ccco2)N2CCCCC2)cc1 (centres undefined)	-1.9
O=C(Nn1c(-c2ccccc2)nc2ccccc2c1=O)c1ccco1	0.6
COc1ccc(-c2cc(C(F)(F)F)n3nc(C(=O)N4CCOCC4)nc3n2)cc1	2.7
CN1CCN(NC(=O)NC2CCCCC2)CC1	0.5
Cc1ccc(C(=O)OCC(=O)NCc2cccs2)cc1	11.2*	HuH7 TTR inh=-5.9;TTR act confirm=0.2
CCOC(=O)C1(C)CCCCCN1C(=O)c1ccccc1F (centres undefined)	-0.6
CCCN(CCC)C(=O)c1cn(C)c2ccc(S(=O)(=O)N3CCCC3)cc2c1=O	2.9
Cc1cc2cc3c(cc2n2c(SCC(=O)Nc4nc(-c5ccccc5)cs4)nnc12)OCO3	1.0
CCOC(=O)C1CCN(S(=O)(=O)c2ccc3c(c2)NC(=O)CS3)CC1	11.1*	HuH7 TTR inh=-14.9;TTR act confirm=-0.1
Cc1cnc(C(=O)OCC(=O)N(CC(C)C)C2CCS(=O)(=O)C2)cn1 (centres undefined)	0.0
COc1ccc(N(C(C)C(=O)N/N=C/c2ccc(OC)c(OC)c2)S(C)(=O)=O)cc1 (centres undefined)	-1.1
SMILES	TTR transcr act	others
COc1ccc(NC(=O)N2CCCC(C(=O)NCc3ccccc3F)C2)cc1 (centres undefined)	-2.2
CCCc1nc2ccc(C)cn2c1Cc1ccccc1C(F)(F)F	0.0
O=[N+]([O-])c1ccccc1OCc1nc(-c2cccs2)no1	11.8*	HuH7 TTR inh=-9.2;TTR act confirm=0.5
CC1=C(C(=O)Nc2ccccc2C(=O)N2CCC(C)CC2)SCCO1	-0.2
C[C@H](CO)N1C[C@H](C)[C@H](CN(C)Cc2ccc(Oc3ccccc3)cc2)Oc2cc(Br)ccc2S1(=O)=O	13.3*	HuH7 TTR inh=-7.4;TTR act confirm=-1.0
COC(=O)[C@]12C[C@H](CC(=O)NCc3cccc(C(F)(F)F)c3)C(=O)N(Cc3ccco3)C1=C[C@H](C1CCCC1)O[C@@H]2C	-0.1
COC(=O)c1ccc2nccnc2c1	-0.5
Cc1cc(NC(=O)C23CC4CC(C2)CC(n2cnc([N+](=O)[O-])n2)(C4)C3)no1	-2.7
COc1ccc(N(C(C)C(=O)NN=C2CCCCCCC2)S(C)(=O)=O)cc1 (centres undefined)	14.8*	HuH7 TTR inh=-8.6;TTR act confirm=-0.9
CC1=C(C#N)C(NC(=O)c2ccc(C)cc2)(C(F)(F)F)C(=O)N1 (centres undefined)	2.0
CC(=O)c1sc2nc(C)cc(C)c2c1N	23.3*	HuH7 TTR inh=-3.4;TTR act confirm=-1.1
CC(=O)NC1CCCCN(C(C)C)C1=O (centres undefined)	-0.8
C=CCCC1CN(Cc2ccc(OC)cc2)S(=O)(=O)c2c(F)cccc2O1 (centres undefined)	-1.0
CCOCC(=O)NCc1ccc2c(c1)OCO2	12.3*	HuH7 TTR inh=-12.9;TTR act confirm=-0.1
COc1ccccc1Oc1ccc(N2CC(C(=O)OCC(=O)c3ccccc3)CC2=O)cc1 (centres undefined)	-1.8
O=C(Nc1ccc(OC(F)(F)F)cc1)Nc1c(-c2ccccc2)nc2ncccn12	-0.4
CC(C)CCNC(=O)C1COC(O)(C(Cc2ccccc2)NC(=O)[C@@H](NC(=O)OCc2ccccc2)C(C)C)CN1 (some centres undefined)	-1.1
CCC[C@H]1[C@@H](NC(=O)C#Cc2ccccc2)CC[C@@]23CCCN2C(=O)CCC[C@@H]13	-0.6
FC(F)(F)c1ccc2nc(CNc3nc(N4CCOCC4)nc4c3ncn4-c3ccsc3)[nH]c2c1	1.7
COc1ccc(NC(=O)Nc2cccc3c2O[C@H](CN(C)C(=O)Nc2c(C)noc2C)[C@@H](C)CN([C@H](C)CO)C3=O)cc1	4.5
COc1cccc(N(C)C(=O)[C@@H](C)[C@@H](O)c2ccc(Cl)cc2)c1	1.9
Clc1ccccc1OCc1nc(-c2ccc(Br)o2)no1	0.8
CC(C)CC(c1nnnn1Cc1ccco1)N1CCN(C2CCCC2)CC1 (centres undefined)	-1.8
C#CCN1c2ccccc2Sc2cccnc21	4.8
N/C(=N\OC(=O)c1ccc2c(c1)OCO2)c1cccnc1	0.8
SMILES	TTR transcr act	others
O=C(Nc1ccc2c(c1)OCO2)c1ccc2sc([C@H]3C[C@H](O)[C@@H](CO)O3)nc2c1	0.2
CN(C(=O)c1cccc(NC(=O)Cc2ccc(NC(=O)C3CCCN(C(=O)C4CCCC4)C3)cc2)c1)C1CC1 (centres undefined)	-1.1
Cn1c(=O)c2c(nc(CN3CCc4ccccc4C3)n2CCCO)n(C)c1=O	15.5*	HuH7 TTR inh=-8.4;TTR act confirm=0.1
Cc1c(-c2ccc(Cl)cc2)[n+](=O)c2c(n1[O-])CCCC2	0.2
Clc1cc2nc3ccccn3c2cc1Cl	13.3*	HuH7 TTR inh=-14.8;TTR act confirm=1.9
CCOC(=O)[C@@H](C)N1[C@@H](C)[C@H](c2ccccc2)Oc2ccc(Cl)cc2S1(=O)=O	1.2
Cn1c(=O)c2c(nc(CN3CCc4ccccc4C3)n2Cc2ccccc2F)n(C)c1=O	0.1
COc1ccc(CN2C(=O)C(CC(=O)NC3CC3)CC(C(=O)N3CCOCC3)=C2C)cc1 (centres undefined)	1.6
O=C(Nc1ccc(Br)cc1)O[C@@H]1CC[C@@]23CCCN2C(=O)CCC[C@H]3C1	1.1
COC(=O)[C@]12C[C@H](CC(=O)N3CCOCC3)C(=O)N(Cc3ccc4c(c3)OCO4)C1=C[C@H](C(C)C)O[C@@H]2C1CC1	-1.4
C[C@H]1[C@H](NC(=O)c2ccc(Cl)cc2)CC[C@@]23CCCN2C(=O)CCC[C@@H]13	-0.3
COc1ccc(-c2ccc(CN3C(C)C(=O)N(Cc4cn(CCC5OCCO5)nn4)CCS3(=O)=O)cc2)cc1OC (centres undefined)	-0.6
Nc1ncncc1-c1ccccc1Cl	-0.6
Cc1cnc(NC(=O)Nc2ccc(OCc3ccccc3)cc2)c(Br)c1	-0.1
Cc1ccccc1OCC(=O)NNC(=O)CCc1ccccc1	10.2*	HuH7 TTR inh=-9.7;TTR act confirm=-0.1
NC(=O)c1sc2nc(-c3ccco3)ccc2c1N	10.3*	HuH7 TTR inh=4.3;TTR act confirm=0.0
COc1ccc(CN(C(=O)/C=C/c2ccco2)C2CCS(=O)(=O)C2)cc1OC (centres undefined)	-0.2
O=c1cc(O)c2sc(Nc3ccc(Cl)c(F)c3)nc2[nH]1	9.9*	HuH7 TTR inh=17.0*;TTR act confirm=-0.5
